According to PubChem BioAssay (NCATS):
Results filed as inconclusive are left out. A call without a number means that no potency is given here. Values without a mark were called inactive. Activity calls are given as the source filed them. The call rests on the fitted dose curve; in most records, active means well fitted inhibition curve with a large enough effect; inconclusive means small, poorly fitted or top-dose-only effect; inactive means flat fitted curve, though single readings scatter.

How the values were obtained:
FAB9 = assay: qHTS profiling for inhibitors of Plasmodium falciparum proliferation (AID 504749); further: potency means the concentration at half of the fitted maximal effect; settings: P. falciparum in erythrocytes, SYBR Green DNA, 72 h; series mostly up to 28.7 µM
Summary of the method: (§1)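 Parasite proliferation within erythrocytes, 72 h exposure. Endpoint: SYBR Green I fluorescence after overnight lysis at room temperature. Controls: 0.29 uM artemisinin, DMSO.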

GB4 = assay: as above; settings: P. falciparum in erythrocytes, SYBR Green DNA, 72 h; series mostly up to 28.7 µM
Summary of the method: as §1

HB3 = assay: as above; settings: P. falciparum in erythrocytes, SYBR Green DNA, 72 h; series mostly up to 28.7 µM
Summary of the method: as §1

ICS = assay: as above; settings: P. falciparum in erythrocytes, SYBR Green DNA, 72 h; series mostly up to 28.7 µM
Summary of the method: as §1

JCK = assay: as above; settings: P. falciparum in erythrocytes, SYBR Green DNA, 72 h; series mostly up to 28.7 µM
Summary of the method: as §1

N140 = assay: as above; settings: P. falciparum in erythrocytes, SYBR Green DNA, 72 h; series mostly up to 28.7 µM
Summary of the method: as §1

P93_24 = assay: as above; settings: P. falciparum in erythrocytes, SYBR Green DNA, 72 h; series mostly up to 28.7 µM
Summary of the method: as §1

P94_40 = assay: as above; settings: P. falciparum in erythrocytes, SYBR Green DNA, 72 h; series mostly up to 28.7 µM
Summary of the method: as §1

PAD = assay: as above; settings: P. falciparum in erythrocytes, SYBR Green DNA, 72 h; series mostly up to 28.7 µM
Summary of the method: as §1

PC15 = assay: as above; settings: P. falciparum in erythrocytes, SYBR Green DNA, 72 h; series mostly up to 28.7 µM
Summary of the method: as §1

PC26 = assay: as above; settings: P. falciparum in erythrocytes, SYBR Green DNA, 72 h; series mostly up to 28.7 µM
Summary of the method: as §1

PC49 = assay: as above; settings: P. falciparum in erythrocytes, SYBR Green DNA, 72 h; series mostly up to 28.7 µM
Summary of the method: as §1

SC27B = assay: as above; settings: P. falciparum in erythrocytes, SYBR Green DNA, 72 h; series mostly up to 28.7 µM
Summary of the method: as §1

TAB109 = assay: as above; settings: P. falciparum in erythrocytes, SYBR Green DNA, 72 h; series mostly up to 28.7 µM
Summary of the method: as §1

TAB113 = assay: as above; settings: P. falciparum in erythrocytes, SYBR Green DNA, 72 h; series mostly up to 28.7 µM
Summary of the method: as §1

TAB165 = assay: as above; settings: P. falciparum in erythrocytes, SYBR Green DNA, 72 h; series mostly up to 28.7 µM
Summary of the method: as §1

W2 = assay: as above; settings: P. falciparum in erythrocytes, SYBR Green DNA, 72 h; series mostly up to 28.7 µM
Summary of the method: as §1

CRL-7250 = normal cell line; assay: Cytotoxic Profiling of Annotated Libraries Using Quantitative High-Throughput Screening (AID 1296008); settings: Five cell lines viability, CellTiter-Glo ATP luminescence, 48-72 h; max response: active compounds read low
Summary of the method: (§2)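 Compounds were pin-transferred onto cells and incubated 48 or 72 hr at 37 degree Celsius, 95% humidity. CellTiter-Glo was added, plates sat 10 min at room temperature, then ATP-coupled luminescence was imaged as the viability read-out.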

HEK293 = assay: as above; settings: Five cell lines viability, CellTiter-Glo ATP luminescence, 48-72 h; max response: active compounds read low
Summary of the method: as §2

HaCat = assay: as above; settings: Five cell lines viability, CellTiter-Glo ATP luminescence, 48-72 h; max response: active compounds read low
Summary of the method: as §2
Further: nearly all actives have a fitted effect of over 60% in size.

Structure (SMILES): CC(O)CN(CCN(CC(C)O)CC(C)O)CC(C)O (stereo not drawn)
- Potency (FAB9): inactive
- Potency (GB4): inactive
- Potency (HB3): inactive
- Potency (ICS): inactive
- Potency (JCK): inactive
- Potency (N140): inactive
- Potency (P93_24): inactive
- Potency (P94_40): inactive
- Potency (PAD): inactive
- Potency (PC15): inactive
- Potency (PC26): inactive
- Potency (PC49): inactive
- Potency (SC27B): inactive
- Potency (TAB109): inactive
- Potency (TAB113): inactive
- Potency (TAB165): inactive
- Potency (W2): inactive
- max response (CRL-7250): 4.33%
- outcome (HEK293): inactive
- outcome (HaCat): inactive

Structure (SMILES): CCCCN(CCCC)CCCOC(=O)c1ccc(N)cc1
- Potency (FAB9): inactive
- Potency (GB4): inactive
- Potency (HB3): inactive
- Potency (ICS): inactive
- Potency (JCK): inactive
- Potency (N140): inactive
- Potency (P93_24): inactive
- Potency (P94_40): inactive
- Potency (PAD): inactive
- Potency (PC15): inactive
- Potency (PC26): inactive
- Potency (PC49): inactive
- Potency (SC27B): inactive
- Potency (TAB109): inactive
- Potency (TAB113): inactive
- Potency (TAB165): inactive
- outcome (CRL-7250): inactive
- outcome (HEK293): inactive
- max response (HaCat): -1.28%

Structure (SMILES): Cc1cc(O)cc2c1O[C@](C)(CCC[C@H](C)CCC[C@H](C)CCCC(C)C)CC2
- Potency (FAB9): inactive
- Potency (GB4): inactive
- Potency (HB3): inactive
- Potency (ICS): 8.91 µM (active)
- Potency (JCK): inactive
- Potency (N140): inactive
- Potency (P93_24): inactive
- Potency (P94_40): inactive
- Potency (PAD): inactive
- Potency (PC15): inactive
- Potency (PC26): inactive
- Potency (PC49): inactive
- Potency (SC27B): inactive
- Potency (TAB109): inactive
- Potency (TAB113): inactive
- Potency (TAB165): inactive
- Potency (W2): inactive
- max response (CRL-7250): -1.48%
- max response (HEK293): 2.12%
- outcome (HaCat): inactive

Structure (SMILES): O=C(O)[C@@H]1CSCN1
- Potency (FAB9): inactive
- Potency (GB4): inactive
- Potency (HB3): inactive
- Potency (ICS): inactive
- Potency (JCK): inactive
- Potency (N140): inactive
- Potency (P93_24): inactive
- Potency (P94_40): inactive
- Potency (PAD): inactive
- Potency (PC15): inactive
- Potency (PC26): inactive
- Potency (PC49): inactive
- Potency (SC27B): inactive
- Potency (TAB109): inactive
- Potency (TAB113): inactive
- Potency (TAB165): inactive
- max response (CRL-7250): -15.8%
- outcome (HEK293): inactive
- outcome (HaCat): inactive

Structure (SMILES): O=C1c2c(O)cccc2Cc2cccc(O)c21
- Potency (FAB9): inactive
- Potency (GB4): inactive
- Potency (HB3): inactive
- Potency (ICS): inactive
- Potency (JCK): inactive
- Potency (N140): inactive
- Potency (P93_24): inactive
- Potency (P94_40): inactive
- Potency (PAD): inactive
- Potency (PC15): inactive
- Potency (PC26): inactive
- Potency (PC49): inactive
- Potency (SC27B): inactive
- Potency (TAB109): inactive
- Potency (TAB113): inactive
- Potency (TAB165): inactive
- Potency (W2): inactive
- max response (CRL-7250): 0.516%
- outcome (HEK293): inactive
- outcome (HaCat): inactive
